Bioassay records as filed in PubChem.
This is one part of a sample in which hits are shown more often than they occur.
RXFP1 antagonist: qHTS Assay for Antagonists of the Relaxin Receptor RXFP1 | Relaxin receptor 1 (Homo sapiens), Q9HBX9 | activity change, negative = inhibition, % at 57.5 µM | 0.59% of 350,000 active | HEK293-RXFP1, relaxin-stimulated cAMP HTRF, 30 min; hits give low values;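 active = activity change of -60% or lower, but not beyond a set lower limit; inconclusive = change between -60% and -40%, or beyond the set limit; inactive = change above -40%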; note: % is set by controls: 0 for no effect and ±100 for the full control effect
TSHR antag: Antagonists of the Thyroid Stimulating Hormone Receptor: HTS campaign | TSHR-expressing cells, TSH-stimulated cAMP HTRF, 2 h; hits give low values | activity change, negative = inhibition, % at 11.5 µM | 0.2% of 330,000 active | AID 504810, 2011;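 active = activity change below a set negative limit, meaning inhibition stronger than a set level, cut at about -70% in these data; inconclusive = activity change between two set negative limits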; note: % is set by controls: 0 for no effect and ±100 for the full control effect
Target sequence (P16473 whole entry, looked up): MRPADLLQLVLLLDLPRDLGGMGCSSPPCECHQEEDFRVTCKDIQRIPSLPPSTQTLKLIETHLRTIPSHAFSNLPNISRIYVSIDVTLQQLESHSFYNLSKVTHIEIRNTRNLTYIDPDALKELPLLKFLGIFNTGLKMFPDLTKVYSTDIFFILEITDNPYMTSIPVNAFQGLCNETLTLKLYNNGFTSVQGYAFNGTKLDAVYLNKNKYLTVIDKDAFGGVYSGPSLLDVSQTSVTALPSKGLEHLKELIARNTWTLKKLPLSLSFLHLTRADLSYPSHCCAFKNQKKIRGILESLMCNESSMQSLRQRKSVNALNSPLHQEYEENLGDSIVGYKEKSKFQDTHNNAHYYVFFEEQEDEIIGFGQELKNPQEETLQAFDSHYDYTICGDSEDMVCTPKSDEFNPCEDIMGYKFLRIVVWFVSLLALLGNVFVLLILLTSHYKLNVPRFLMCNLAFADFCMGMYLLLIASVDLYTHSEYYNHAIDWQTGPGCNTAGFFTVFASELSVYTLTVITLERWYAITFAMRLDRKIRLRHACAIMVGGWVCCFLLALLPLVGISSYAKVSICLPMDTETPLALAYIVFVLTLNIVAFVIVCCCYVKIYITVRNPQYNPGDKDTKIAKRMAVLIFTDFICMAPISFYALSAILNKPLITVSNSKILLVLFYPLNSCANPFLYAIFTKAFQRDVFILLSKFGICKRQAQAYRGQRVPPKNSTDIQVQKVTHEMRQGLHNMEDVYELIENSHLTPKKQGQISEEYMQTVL
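TSHR-expressing cells were treated with compounds, then stimulated with TSH at EC80 (4nM final) for 2 hours at 37 deg C. Cellular cAMP was measured by HTRF competition between lysate cAMP and cAMP-d2 for a cryptate-labelled anti-cAMP antibody.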
HEK293 tox: qHTS of GLP-1 Receptor Inverse Agonists: Cytotox Screen | 0.13% of 410,000 active | HEK293 cAMP-luciferase reporter cells, luminescence, 24 h | Potency, µM (doses to about 38.3 µM), without a hit: at the top dose activity change, negative = inhibition, usual class: inhibitors;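 note: loss of luciferase light is scored as toxicity; potency is the fitted concentration of half-maximal effect; % is set by controls: 0 for no effect and ±100 for the full control effect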
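Here, cytotoxicity is scored as loss of luminescence. The MLSMR collection was tested on cells seeded in medium containing 10% Nu serum, with a 24 hr compound exposure preceded by 12 hours of culture.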
NPSR antagonist: qHTS Assay for Antagonists of the Neuropeptide S Receptor: cAMP Signal Transduction | Q6W5P4 | 1% of 220,000 active | Potency, µM (top dose mostly 38.3 µM), for inactives: top-dose activity change, negative = inhibition, hits mostly inhibitors | AID 1461, 2008 | CHO-NPSR cells, cAMP TR-FRET, antagonist mode; note: potency is the fitted concentration of half-maximal effect; % is set by controls: 0 for no effect and ±100 for the full control effect; nearly all actives have a fitted effect of over 50% in size
PTHR1 ag: qHTS for PTHR1 Agonists: Primary Screen. HEK293 GP2 PTHR1 cells, GloSensor cAMP luminescence, 1 h. 0.075% of 410,000 active. Potency, µM (highest dose often 115 µM), inactives show top-dose activation, hits mostly activators. Parathyroid hormone/parathyroid hormone-related peptide receptor (Homo sapiens), Q03431; note: potency is the fitted concentration of half-maximal effect; nearly all actives have a fitted effect of over 55% in size
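HEK-293-derived GP2 cells expressing PTHR1 and a GloSensor cAMP reporter, 3,000/well, plated overnight, given luciferin plus IBMX (each 0.5 mM as added) for 1 h at 37 °C, then compound for 1 h at 37 °C. Luminescence was read after 15 min at room temperature.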
RXFP1 agonist: qHTS Assay for Agonists of the Relaxin Receptor RXFP1 | Relaxin receptor 1 (Homo sapiens), Q9HBX9 | HEK293T-RXFP1 cAMP TR-FRET, 30 min; response scale: percent of porcine relaxin response, buffer zero | Potency, µM (top dose mostly 57.5 µM), inactives show top-dose activation, most hits filed as activators | 0.3% of 370,000 active; note: potency is the fitted concentration of half-maximal effect; % is set by controls: 0 for no effect and ±100 for the full control effect; nearly all actives have a fitted effect of over 60% in size
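HEK293T cells stably expressing RXFP1 were pretreated with the PDE4 inhibitor Ro 20174, exposed to compounds for 30 min at 37C, lysed, and cAMP was read by TR-FRET. Data normalized to buffer (basal) and 29 nM porcine relaxin (100%).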
* hit, by the source's call; i = inactive; ? = inconclusive; · = no result shown; [ ] = another dose, or the depositor's remark. Unless noted, calls come from the whole dose curve; as a rule, active = well fitted curve in the direction sought with a large enough effect; inconclusive = small, poorly fitted or top-dose-only effect, or another doubt; inactive = no such curve, though single readings can be large; an effect the other way counts as inactive or inconclusive.

SMILES	RXFP1 antagonist	TSHR antag	HEK293 tox	NPSR antagonist	PTHR1 ag	RXFP1 agonist
Cc1ccc2c(c1)c1c(n2CC(O)Cn2ccnc2C)C(=O)CCC1 (stereo not drawn)	4	-4	2%	12%[46.1 µM]	i	-3%
CCc1nnc(NS(=O)(=O)c2ccc(NC(=S)NC(=O)/C=C/c3ccc(F)cc3)cc2)s1	-33	-29	0%[1.53 µM]	10µM*	-6%	-4%
CCOC(=O)c1nc(C)sc1-c1ccnn1S(=O)(=O)c1ccccc1C(F)(F)F	-2	-3	-8%	?	-13%	-1%
CC(C)c1ccc(C2C(C#N)=C(N)N3C(=C2C#N)Sc2ccccc23)cc1 (stereo not drawn)	·	13	·	7.9µM*	·	7%
Cc1ccc(Cl)cc1-n1ncc2c(NCc3ccc(F)cc3)ncnc21	-65*	·	1%	·	-29%	-3%
Nc1nc(Cl)cc(N2CCC(c3cc(-c4ccc(Cl)cc4)n[nH]3)CC2)n1	5	-38	-26%	10µM*	-43%	-2%
O=C(c1ccc2c(c1)N(Cc1ccc(Cl)cc1)C(=O)c1ccccc1S2=O)N1CCN(c2ccccc2F)CC1 (stereo not drawn)	·	·	-1%	·	i	0%
O=C(O)CCNc1ccc(NCCC(=O)O)c2c1C(=O)c1ccccc1C2=O	-63*	-30	-25%	·	-25%	-115%
COc1cc2c(cc1NC(=O)c1ccc(C)c([N+](=O)[O-])c1)oc1ccccc12	-8	2	4%	-11%	?	0%
COCc1cc(C)nc(SCC(=O)Nc2cccc(C)c2C)c1C#N	-11	-3	15%	?	-7%[57.5 µM]	?
CCOc1ccc(NC(=S)Nc2ccc3nsnc3c2)cc1	-10	18	57%	10µM*	i	1%
C/C(=N\NC(=O)c1ccccc1)c1ccccc1F	-3	1	13%	6%	i	-1%
Cc1cccc(N2CCN(C(=O)c3cccn3-c3nnc(N4CCCCC4)s3)CC2)c1C	-68*	·	4%	·	-34%	14%
CCOC(=O)CSc1nc(C(C)C)nc2sc(C)c(C)c12	-60*	-9	4%	57%	-8%	0%
CCOC(=O)C1(Cc2ccccc2C(F)(F)F)CCN(C2CCN(C(C)=O)CC2)CC1	-63*	-4	-1%	-3%	i	1%
C[C@@H](O[C@H]1OCCN(Cc2n[nH]c(=O)[nH]2)[C@H]1c1ccc(F)cc1)c1cc(C(F)(F)F)cc(C(F)(F)F)c1	-60*	·	·	·	·	·
O=C(c1cc(O)c(O)c(O)c1)c1ccc(O)c(O)c1O	-14	·	·	·	·	·
CCOC(=O)/C=C/C(=O)Nc1ccc(Oc2ccccc2)cc1	-64*	-26	-1%[0.307 µM]	-8%	-12%	3%
CN1CCN(C(c2ccccc2Cl)c2sc3nc(-c4ccco4)nn3c2O)CC1 (stereo not drawn)	-6	·	-1%	·	25%	2%
Cc1ccc(-n2nnnc2C(Cl)c2nnnn2-c2ccc(C)cc2)cc1	-63*	-28	1%	-21%	-55%	0%
Cc1nonc1NC(=O)CSc1nc(C2CCCCC2)nc2ccccc12	-1	-34	-7%	?	-19%[57.5 µM]	2%
CCOc1cc(/C=C2/C(=N)N3OC(C)=CC3=NC2=O)ccc1OCCOc1ccccc1	12	-1	-10%	10µM*	i	1%
O=C(NC1CCCCC1)C(c1ccc2ncccc2c1)N(Cc1ccc2c(c1)OCO2)C(=O)c1ccc2c(c1)OCCO2 (stereo not drawn)	-19	-3	14%	-8%	-1%	4%
CCOC(=O)C1(CCCc2ccccc2)CCN(Cc2nccn2CC)CC1	-15	-6	13µM*	47%	-23%	-2%
Cc1ccccc1-c1nc(P(=O)(c2ccccc2)c2ccccc2)c(N2CCOCC2)o1	4	6	-12%	51%	3%	1%
SMILES	RXFP1 antagonist	TSHR antag	HEK293 tox	NPSR antagonist	PTHR1 ag	RXFP1 agonist
COc1ccc(-c2nn(-c3ccccc3)cc2/C=N/NC(=O)c2ccc(Br)o2)cc1	2	-95*	22%	6.3µM*	i	4%
CCN1CCN(C(c2ccc(C(F)(F)F)cc2)c2ccc3cccnc3c2O)CC1 (stereo not drawn)	-1	11	-12%	·	i	2%
COC(=O)c1ccc(NC(=O)c2nc(S(=O)(=O)Cc3cccc(C)c3)ncc2Cl)cc1	?	?	6%	·	-24%	4%
CCOC(=O)C(C)Sc1ccc2nnc(-c3ccc(F)cc3)n2n1 (stereo not drawn)	-6	-10	-1%	-18%[46.1 µM]	i	8%
Cc1nc(C(F)(F)F)ccc1C(=O)N1CCC1(C)C(=O)NS(=O)(=O)c1c(C)noc1C (stereo not drawn)	·	·	0%	·	i	·
Cc1ccc(N2C(=O)CCSC23C(=O)N(Cc2ccc(F)cc2)c2ccccc23)cc1 (stereo not drawn)	?	·	1%	·	-23%	-3%
O=C(CC1C(=O)NCCN1C(=O)Nc1ccccc1)Nc1cc(Cl)ccc1Cl (stereo not drawn)	-12	-2	?	-1%	i	6%
Nc1nc(-c2ccc(F)cc2)cc(C(F)(F)F)n1	-11	-7	-6%	9%[46.1 µM]	-3%	1%
C[C@H](CO)N1C[C@H](C)[C@@H](CN(C)S(=O)(=O)c2cccs2)Oc2c(NC(=O)Cc3ccccc3)cccc2C1=O	·	15	1%	·	13%	·
CCOc1ccc(N(CC(=O)Nc2cc(C)cc(C)c2)S(C)(=O)=O)cc1	7	-73*	-15%	·	-17%	-1%
CCOC(=O)c1ccccc1NC(=O)N1CCC(CN2CCOCC2)CC1	9	·	1%	·	-17%	1%
O=C(OCc1cccc([N+](=O)[O-])c1)c1cnccn1	0	3	13%	13%	-37%	22µM*
CC(NC(=O)/C(C#N)=C/c1ccc([N+](=O)[O-])o1)c1ccccc1 (stereo not drawn)	-75*	-48	-24%	·	-91%	0%
Cc1cccc(CC(=O)NC2CC(=O)N(c3ccccc3)C2)c1 (stereo not drawn)	3	·	3%	·	1%	0%
CCCCn1c(N)c(N(CCOC)C(=O)CN(C)CC(=O)Nc2ccc(Cl)c(Cl)c2)c(=O)[nH]c1=O	0	-7	-7%	·	50µM*	·
NC(=O)CC[C@@H]1NC(=O)[C@H](Cc2ccccc2)NC(=O)[C@H](Cc2ccc(O)cc2)NC(=O)CCSSC[C@@H](C(=O)N2CCC[C@H]2C(=O)N[C@@H](CCCN=C(N)N)C(=O)NCC(N)=O)NC(=O)[C@H](CC(N)=O)NC1=O	11	·	·	·	·	·
CCN(CC)CCSc1nc2c([nH]1)c(=S)n(C)c(=O)n2C	-7	·	5.6µM*	·	-7%	·
